Source: PubChem
Rows were chosen to be rich in hits. Some 1.3% of all compounds tested hit in one or more screens of this group.
Apoferritin bind = candidate novel general anesthetic via apoferritin binding; Potency, µM (highest dose often 77.5 µM), without a hit: at the highest dose activity change, negative = displacement, usual class: inhibitors; apoferritin/1-aminoanthracene competitive binding, fluorescence; AID 485281; 350,000 tested, 0.074% active; P02791; note: potency is the fitted concentration of half-maximal effect; % is set by controls: 0 for no effect and ±100 for the full control effect; nearly all actives have a fitted effect of over 20% in size
Target sequence (P02791 2-175 limits assumed): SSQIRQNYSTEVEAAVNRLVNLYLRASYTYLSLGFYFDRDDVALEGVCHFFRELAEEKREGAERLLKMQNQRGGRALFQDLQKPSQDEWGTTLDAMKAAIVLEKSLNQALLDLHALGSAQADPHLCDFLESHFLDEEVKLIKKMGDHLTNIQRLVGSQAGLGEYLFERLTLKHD
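Concentration-response curves derived by four-parameter Hill fitting of normalized fluorescence, where compounds displaced 1-AMA from 10 uM horse apoferritin following a brief 10 min room-temperature incubation; propofol titration acted as positive control.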
a7 integrin act = integrin-mediated muscular dystrophy alleviation activation | alpha7betagal myoblasts, beta-gal FDG fluorescence, 48 h | Potency, µM (titrated, usually from 38.3 µM), for the others: top-dose activation, most hits filed as activators | 350,000 tested, 0.064% active | AID 624291;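 note: potency is the fitted concentration of half-maximal effect; 100% = response of the positive control SU9516; nearly all actives have a fitted effect of over 60% in size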
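alpha7betagal+/- myoblasts (passage 13, 250/well) treated 48 h at 37C with compounds at 1:260 dilution of DMSO stock. Lysed, then beta-galactosidase activity read as FDG fluorescence (ex 480/em 540) after 30 min, with pre-read for autofluorescence.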
PKM2 activator = increases activity of human pyruvate kinase M2. P14618. purified PKM2, Kinase-Glo ATP luminescence, activation; response scale: 0% is enzyme alone, no compound. Potency, µM (doses to about 57.5 µM), inactives show at the top dose activation, hits mostly activators. 260,000 tested, 0.34% active; note: potency is the fitted concentration of half-maximal effect; % is set by controls: 0 for no effect and ±100 for the full control effect; nearly all actives have a fitted effect of over 55% in size
Target sequence (P14618 whole entry, looked up): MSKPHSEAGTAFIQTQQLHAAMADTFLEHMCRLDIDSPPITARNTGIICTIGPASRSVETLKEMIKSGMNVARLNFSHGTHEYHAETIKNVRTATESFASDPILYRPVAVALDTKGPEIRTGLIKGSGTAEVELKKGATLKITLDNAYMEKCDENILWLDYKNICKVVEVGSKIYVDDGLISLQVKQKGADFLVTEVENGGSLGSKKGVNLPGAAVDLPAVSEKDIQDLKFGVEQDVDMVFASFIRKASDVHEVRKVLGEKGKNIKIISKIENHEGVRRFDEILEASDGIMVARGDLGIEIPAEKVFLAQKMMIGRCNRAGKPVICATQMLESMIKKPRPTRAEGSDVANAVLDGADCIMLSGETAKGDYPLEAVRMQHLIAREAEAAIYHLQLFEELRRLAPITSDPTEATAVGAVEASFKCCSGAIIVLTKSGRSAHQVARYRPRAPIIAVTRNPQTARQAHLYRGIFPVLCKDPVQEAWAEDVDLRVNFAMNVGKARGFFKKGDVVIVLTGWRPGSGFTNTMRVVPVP
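ATP formation by purified human PK-M2, quantified via coupled luciferase luminescence after 1 h at room temperature with 0.1 mM ADP and 0.5 mM PEP final.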
IL-2 act = activators of IL-2. activation, % (series mostly up to about 46 µM). IL-2 activation reporter assay, cell-based qHTS; stimulated with anti-CD3/CD4/CD28 beads; in transgenic mouse T cells. 360,000 tested, 0.065% active; in the data active = activation above about 50%; inconclusive = mostly about 30% to 49%; note: 0% is about no effect
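Unstimulated transgenic mouse T cells preincubated 60 min with compound, then stimulated with anti-CD3/anti-CD4-coated beads plus anti-CD28 for 18 h at 37 degrees C. IL-2 response read as EGFP and DsRed fluorescence by plate cytometry.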
BRCA1 expr act = activators of BRCA1 expression | MCF7-BRCA1-FFLuc reporter, luminescence, 48 h; response scale: scaled: vehicle 0%, 10 µM genistein 100% | Potency, µM (highest dose often 46.1 µM), for inactives: at the highest dose activation, most hits filed as activators | 380,000 tested, 1.1% active | AID 624202; note: potency is the fitted concentration of half-maximal effect; nearly all actives have a fitted effect of over 80% in size
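Quantitative HTS in MCF7 cells stably reporting BRCA1 expression via firefly luciferase. Compound treatment lasts 48 h at 37 °C in phenol-red free MEM. Activation is expressed relative to genistein at 10 microM and DMSO.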
* = called active by the depositor; ? = inconclusive; nt = not tested or not shown; [ ] = remark or other dose. Unless noted, calls come from the whole dose curve; as a rule, active = well fitted curve in the direction sought with a large enough effect; inconclusive = small, poorly fitted or top-dose-only effect, or another doubt; inactive = no such curve, though single readings can be large; an effect the other way counts as inactive or inconclusive.

SMILES	Apoferritin bind	a7 integrin act	PKM2 activator	IL-2 act	BRCA1 expr act
CC(=O)c1ccc(NC(=O)CCCC(=O)c2ccccc2)cc1	3%	?	nt	-1	19%
C[C@H](O)C(N)C(=O)O (stereo not given in full)	4%	nt	nt	nt	nt
O=C(c1cc(COc2ccc(F)cc2F)on1)N1CCSCC1	-16%	-7%	-4%	-1	7.9µM*
O=C(NC1CCCCC1)c1ccc(CS(=O)(=O)Cc2ccccc2F)o1	-5%	-12%	1%	0	0%
COc1ccc(OC)c(/C=C/c2sc3ccccc3[n+]2C)c1	nt	nt	nt	nt	-56%
CCCN1C(=O)/C(=C/c2ccc(N3CCCC3)c(C)c2)NC1=S	?	18%	-5%	24	-35%
COc1ccc(C)cc1Nc1n[n+](-c2ccccc2)c(-c2cc([N+](=O)[O-])cc(OC)c2O)s1	-20%	19%	0%	180*	2%
COc1ccccc1NC(=O)C(=O)/C=C(\O)c1ccccc1	-5%	3%	-1%	-1	2.8µM*
Cc1cccc(COc2ncnc3nc[nH]c23)c1	-8%	-17%	2%	-4	10µM*
c1csc(-c2nc3ccccc3s2)c1	-4%	4%	-9%	0	7.9µM*
CCN1CCN(c2ccc(NC(=O)c3ccccc3F)cc2Cl)CC1	-14%	-29%	-3%	2	7.1µM*
O=C(Nc1ccc(Cc2ccc(NC(=O)N3CCOCC3)cc2)cc1)N1CCOCC1	-1%	5%	-3%	-2	4%
COc1ccc(OC)c(NC(=O)C2CCCN(S(=O)(=O)c3ccc4[nH]c(=O)ccc4c3)C2)c1 (stereo not given)	-21%	nt	nt	nt	nt
CCOc1ccc2c(c1)s/c(=N\S(=O)(=O)c1ccc(OC)cc1)n2C(F)F	0%	-11%	1.6µM*	-1	-4%
O/N=C(\c1ccc(Cl)cc1Cl)c1ncc(C(F)(F)F)cc1Cl	18µM*	12%	-6%	0	-46%
CN(C)c1ccc(/C=C/c2c(Br)cnc3ccccc23)cc1	nt	nt	nt	nt	0%
CC(=O)c1cccc(NC(=O)c2sc(-n3nc(C)c(Cc4ccccc4)c3C)nc2C)c1	-19%	nt	nt	nt	nt
Nc1ccc(C23CC4CC(CC(CO)(C4)C2)C3)cc1	?	9%	27%	-2	69%
Cc1onc(-c2ccccc2)c1CNS(=O)(=O)c1cccc(Cl)c1	-3%	-23%	32µM*	0	-4%
CN(C)c1ccc(/C=C/c2ccnc3ccc(O)cc23)cc1	nt	nt	nt	nt	5%
CC1CCN(c2ncnc3c2nnn3C)CC1	-5%	nt	nt	nt	nt
CCCN1C(=O)/C(=C/c2ccc(C)o2)NC1=S	-23%	nt	25µM*	nt	nt
O=C(Cn1nnc2c(cnn2-c2ccc(F)cc2)c1=O)OC1CCCCC1	13µM*	-21%	6%	-1	0%
O=c1c(O)c(-c2cc(O)c(O)c(O)c2)oc2cc(O)ccc12	388%	nt	nt	nt	nt
CC1CSc2nc3sc4c(c3c(=O)n21)CCCC4 (stereo not given)	-15%	5%	10%	4	92%
SMILES	Apoferritin bind	a7 integrin act	PKM2 activator	IL-2 act	BRCA1 expr act
CSc1ccccc1NC(=O)c1ccc(N2CCCC2=O)cc1	nt	-1%	nt	1	10µM*
Cc1cc(I)ccc1Nc1c(C(=O)NOCC2CC2)cc(F)c(F)c1F	-13%	nt	nt	nt	nt
CCc1ccc(NC(=O)Nc2ccc3c(c2)CCC3)cc1	-1%	-8%	-2%	-1	3.5µM*
Cc1cc(-c2nnc(SCC(=O)Nc3ccccn3)o2)no1	-5%	9%	16%	0	61%
COc1cccc(-c2nnc(NC(=O)c3ccco3)s2)c1	-9%	-2%	nt	1	6.3µM*
Cc1cccc(N2CCN(CCNC(=O)Nc3ccc(Cl)cc3)CC2)c1C	-14%	nt	nt	nt	nt
N#C/C(=C/c1ccc(OCc2ccc(C(=O)O)cc2)cc1)C(=O)Nc1ccccc1	2%	-13%	nt	0	-2%
COc1ccc(CNC(=O)Nc2cccc(C)c2)cc1	-9%	12%	-3%	-3	3.2µM*
Cn1c(Nc2ccccc2)nc2ccccc21	?	20%	-9%	0	40%
N#C/C(=C/c1ccc(N2CCOCC2)o1)c1ccc(Br)cc1	?	-68%	14µM*	0	-32%
C=CCc1cccc(C2NC(C(=O)O)CCC2C)c1 (stereo not given)	2%[15.3 µM]	nt	nt	nt	nt
CC(=O)c1ccccc1NC(=O)c1ccc(N2CCCC2=O)cc1	nt	17%	nt	-1	7.9µM*
COCCNC(=O)C1(C(F)(F)F)C/C(=C\CCO)CCCO1 (stereo not given)	-2%	nt	nt	nt	nt
NC(=O)c1ccccc1OCC(=O)Nc1ccc2c(c1)OCCO2	nt	13%	nt	1	3.5µM*
O=c1ccc2ccccc2[nH]1	-8%	nt	nt	nt	nt
Cc1ccccc1C(=O)c1cccn1CC(=O)NCCCc1ccccc1	?	12%	nt	-2	-2%
CC(C)NS(=O)(=O)c1ccc2[nH]c3nc(SCC(=O)Nc4ccc(F)c(F)c4)nnc3c2c1	nt	nt	nt	nt	0%
COc1ccccc1C1N=C(c2ccccc2C)NO1 (stereo not given)	-12%	-13%	-1%	1	13µM*
O/N=C/c1ccccc1OCc1ccc(Cl)cc1	?	11%	-3%	-2	11µM*
CCOC(=O)[C@]1(C(NC(=O)OC)c2cccc(C)c2)CCCC1=O (stereo not given in full)	-2%[15.3 µM]	nt	nt	nt	nt
O=C(OCc1ccccc1F)c1ccc2c(c1)-c1ccccc1C2=O	-8%	-16%	-7%	3	7.1µM*
COCCNS(=O)(=O)c1ccc2c(c1)C(=NO)c1cc(S(=O)(=O)NCCOC)ccc1-2	-6%	3%	10µM*	-4	-4%
CC(C)Cn1cc(NC(=O)NCc2ccccc2Cl)c2ccccc2c1=O	6%	nt	nt	nt	-8%
CN1CCS/C1=C/C=C1/SC(=S)N(Cc2ccccc2)C1=O	-22%	-43%	-2%	3	13µM*
Cc1cccc(C)c1OCC(=O)N(Cc1ccccc1F)C1CCS(=O)(=O)C1 (stereo not given)	-3%	nt	nt	nt	nt
COc1ccc(Nc2cnn(-c3nc4ccccc4s3)c(=O)c2Cl)cc1	-1%	-59%	-15%	-6	-45%
O=C(O)c1ccc2c(c1)C(=O)N(CCC1=CCCCC1)C2=O	-20%	-1%	2%	0	-13%
Cc1ccc(-c2nn(-c3ccccc3)cc2CN(Cc2ccccc2)C(=O)c2ccco2)o1	13%	0%	25µM*	-3	-2%[1.84 µM]
CCN(Cc1ccccc1)c1ccc(/C=C(\C#N)c2ccccn2)cc1	-10%	13%	6%	1	5µM*
CO[C@H]1COC(=O)[C@H](C)NC(=O)C/C=C\[C@@H](C)[C@H](OC)COC(=O)[C@@H](OCc2ccccc2)/C=C\[C@@H]1C	-8%[15.3 µM]	nt	nt	nt	nt
